These molecules were tested on Pseudomonas aeruginosa PA14 dppA1-A5 penta mutant + pBBR5.DppA1 (PA14_58350) (assay: respiration area under curve with compound as sole nitrogen source, 24 h (OmniLog AUC (arbitrary units)); higher = more respiration / better utilisation as nitrogen source, active = 2000 or more).
Protocol: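 Biolog Phenotype MicroArray plates PM6-PM8: each di/tripeptide is the sole nitrogen source. Tetrazolium reduction was read in the OmniLog for 24 h at 37°C and summarised as area under the respiration curve (arbitrary units). Values below 2000 count as no respiration. Strain is the SBP penta mutant complemented with DppA1 on a plasmid under its native promoter. Lys/His/Cys peptides are excluded.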

Respiration area under curve, active:
CC(C)C[C@H](N)C(=O)NCC(=O)NCC(=O)O (plate: PM8) 8090
NCC(=O)N[C@@H](Cc1ccccc1)C(=O)O (plate: PM6) 2000
CC[C@H](C)[C@H](N)C(=O)N[C@@H](CC(C)C)C(=O)O (plate: PM8) 4900
NCC(=O)N[C@@H](CCCN=C(N)N)C(=O)O (plate: PM6) 7640
C[C@H](N)C(=O)N1CCC[C@H]1C(=O)O (plate: PM6) 10700
CC(C)[C@H](N)C(=O)N[C@H](C(=O)O)C(C)C (plate: PM7) 6680
CC(C)C[C@H](N)C(=O)NCC(=O)O (plate: PM6) 5940
C[C@H](NC(=O)[C@@H](N)CO)C(=O)O (plate: PM7) 9020
CC[C@H](C)[C@H](N)C(=O)N[C@@H](C)C(=O)O (plate: PM6) 2520
CC(C)[C@H](N)C(=O)N[C@@H](Cc1ccc(O)cc1)C(=O)N[C@H](C(=O)O)C(C)C (plate: PM8) 7350
CC(C)C[C@H](NC(=O)[C@@H](N)CO)C(=O)O (plate: PM7) 6240
C[C@@H](O)[C@H](NC(=O)CN)C(=O)O (plate: PM6) 2750
CC[C@H](C)[C@H](N)C(=O)N[C@@H](CO)C(=O)O (plate: PM6) 3970
CC(C)C[C@H](N)C(=O)N[C@@H](CO)C(=O)O (plate: PM7) 12700
CC(C)C[C@H](NC(=O)[C@@H](N)Cc1ccc(O)cc1)C(=O)O (plate: PM7) 6720
CC(C)[C@H](N)C(=O)N[C@@H](CCC(N)=O)C(=O)O (plate: PM8) 7140
N[C@@H](Cc1ccc(O)cc1)C(=O)N[C@@H](Cc1c[nH]c2ccccc12)C(=O)O (plate: PM7) 2730
C[C@@H](O)[C@H](N)C(=O)N[C@@H](CCC(=O)O)C(=O)O (plate: PM7) 5630
O=C(O)[C@@H]1CCCN1C(=O)[C@@H]1CCCN1 (plate: PM7) 8180
CC[C@H](C)[C@H](NC(=O)[C@@H]1CCCN1)C(=O)O (plate: PM8) 4410
CC(C)[C@H](N)C(=O)N[C@@H](CC(=O)O)C(=O)O (plate: PM7) 6440
CSCC[C@H](N)C(=O)N[C@@H](CCC(N)=O)C(=O)O (plate: PM7) 8220
C[C@@H](O)[C@H](N)C(=O)N[C@@H](CC(=O)O)C(=O)O (plate: PM8) 3640
CC[C@H](C)[C@H](NC(=O)[C@@H](N)Cc1ccccc1)C(=O)O (plate: PM7) 7890
N[C@@H](CC(=O)O)C(=O)NCC(=O)O (plate: PM8) 2620
N[C@@H](CO)C(=O)N[C@@H](Cc1ccc(O)cc1)C(=O)O (plate: PM7) 5300
CC(C)[C@H](NC(=O)[C@@H](N)CC(N)=O)C(=O)O (plate: PM6) 5500

Respiration area under curve, inactive:
CSCC[C@H](N)C(=O)N[C@@H](Cc1ccccc1)C(=O)O (plate: PM7) 680
C[C@@H](N)C(=O)NCC(=O)NCC(=O)O (plate: PM8) 46.7
NCC(=O)N[C@@H](Cc1ccc(O)cc1)C(=O)O (plate: PM6) 1420
CC(C)C[C@@H](N)C(=O)NCC(=O)O (plate: PM8) 0
CC[C@H](C)[C@H](N)C(=O)N[C@@H](Cc1ccccc1)C(=O)O (plate: PM6) 1500
NC(Cc1c[nH]c2ccccc12)C(=O)NC(Cc1ccccc1)C(=O)O (stereo not given) (plate: PM7) 365
CC(C)C[C@H](N)C(=O)N[C@H](CC(C)C)C(=O)O (plate: PM8) 284
N[C@@H](CCC(=O)O)C(=O)N[C@@H](Cc1ccc(O)cc1)C(=O)O (plate: PM6) 1030
N[C@@H](Cc1ccccc1)C(=O)N[C@@H](Cc1c[nH]c2ccccc12)C(=O)O (plate: PM7) 389
N[C@@H](Cc1c[nH]c2ccccc12)C(=O)NCC(=O)O (plate: PM7) 1010
N[C@@H](CC(=O)O)C(=O)N[C@@H](Cc1c[nH]c2ccccc12)C(=O)O (plate: PM6) 1340
N[C@@H](Cc1c[nH]c2ccccc12)C(=O)N[C@@H](CC(=O)O)C(=O)O (plate: PM7) 502
CSCC[C@H](N)C(=O)N[C@@H](Cc1ccc(O)cc1)C(=O)O (plate: PM8) 780

Source: the supplement of paper PMC4206461
